{"source": "PubChem BioAssay", "note": "Potency and affinity values are given separately. Results filed as inconclusive are left out. Calls of active or inactive are those of the source. How the calls were made is not given here.", "data": [{"experiment": "IGROV1 ovarian cancer cell cytotoxicity, dose response, PAX8 inhibitor project, plate reader, dry powder samples (AID 743043);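 further: more negative means fewer viable cells or more cytotoxicity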", "conditions": "series mostly up to 35 µM; activity change, negative = cytotoxicity: at the top concentration", "values": [{"smiles": "COc1ccccc1-c1ccc2c(c1)[C@H]1[C@H](CCN1S(=O)(=O)c1ccccc1F)[C@H](CO)N2", "activity change, negative = cytotoxicity": "11.7% (inactive)"}, {"smiles": "COc1ccccc1-c1ccc2c(c1)O[C@H](CN(C)Cc1ccc3c(c1)OCO3)[C@H](C)CN([C@@H](C)CO)S2(=O)=O", "activity change, negative = cytotoxicity": "31.1% (inactive)"}, {"smiles": "COc1ccc(S(=O)(=O)N2CCCCN3[C@H](C2)[C@H](c2ccc(C#CC(C)C)cc2)[C@@H]3CO)cc1", "activity change, negative = cytotoxicity": "14.4% (inactive)"}, {"smiles": "C[C@@H]1CCCCO[C@H](CN(C)CC2CCCCC2)[C@H](C)CN([C@H](C)CO)C(=O)c2cc(NS(=O)(=O)c3ccc(Cl)cc3)ccc2O1", "activity change, negative = cytotoxicity": "21.8% (inactive)"}, {"smiles": "COc1ccc(S(=O)(=O)N(C)C[C@H]2Oc3ccc(NC(=O)Nc4ccc(C(F)(F)F)cc4)cc3CC(=O)N([C@H](C)CO)C[C@@H]2C)cc1", "activity change, negative = cytotoxicity": "29% (inactive)"}, {"smiles": "COc1ccc(S(=O)(=O)N2CCCCN3[C@H](C2)[C@@H](c2ccc(C#CC(C)C)cc2)[C@@H]3CO)cc1", "activity change, negative = cytotoxicity": "9.36% (inactive)"}, {"smiles": "COc1ccc(NC(=O)Nc2ccc3c(c2)CC(=O)N([C@@H](C)CO)C[C@@H](C)[C@@H](CN(C)Cc2ccc(Oc4ccccc4)cc2)O3)cc1", "activity change, negative = cytotoxicity": "18.5% (inactive)"}, {"smiles": "C[C@@H]1CCCCO[C@H](CN(C)Cc2ccc(Cl)c(Cl)c2)[C@@H](C)CN([C@@H](C)CO)C(=O)c2cc(NS(=O)(=O)c3ccc(Cl)cc3)ccc2O1", "activity change, negative = cytotoxicity": "-7% (inactive)"}, {"smiles": "C[C@H](CO)N1C[C@H](C)[C@@H](CN(C)C(=O)Nc2ccc(F)cc2)OCc2ccccc2-c2c(n(C)c3ccccc23)C1=O", "activity change, negative = cytotoxicity": "1.1% (inactive)"}, {"smiles": "C[C@H](CO)N1C[C@H](C)[C@H](CN(C)C(=O)NC2CCCCC2)Oc2cc(C#Cc3ccc(F)cc3)ccc2S1(=O)=O", "activity change, negative = cytotoxicity": "0.137% (inactive)"}, {"smiles": "C[C@H]1CCCCO[C@H](CN(C)S(=O)(=O)c2ccc(Cl)cc2)[C@@H](C)CN([C@@H](C)CO)C(=O)c2cc(NS(=O)(=O)c3ccc(Cl)cc3)ccc2O1", "activity change, negative = cytotoxicity": "3.92% (inactive)"}, {"smiles": "C[C@@H]1CCCCO[C@H](CN(C)C(=O)Nc2ccc(C(F)(F)F)cc2)[C@H](C)CN([C@@H](C)CO)C(=O)c2cc(NS(=O)(=O)c3ccc(Cl)cc3)ccc2O1", "activity change, negative = cytotoxicity": "-13.4% (inactive)"}, {"smiles": "C[C@H](CO)N1C[C@H](C)[C@@H](CN(C)Cc2ccc(Cl)c(Cl)c2)OCCCC[C@H](C)Oc2ccc(NC(=O)Nc3ccccc3)cc2C1=O", "activity change, negative = cytotoxicity": "-12% (inactive)"}, {"smiles": "C[C@@H]1CN([C@@H](C)CO)C(=O)c2cc(NC(=O)c3ccccc3)ccc2O[C@@H](C)CCCCO[C@H]1CN(C)Cc1ccc(C(F)(F)F)cc1", "activity change, negative = cytotoxicity": "-36.2% (inactive)"}, {"smiles": "Cc1ccc(S(=O)(=O)Nc2ccc3c(c2)C(=O)N([C@H](C)CO)C[C@H](C)[C@H](CN(C)C(=O)c2ccccc2)OCCCC[C@H](C)O3)cc1", "activity change, negative = cytotoxicity": "-8.29% (inactive)"}]}, {"experiment": "NIH:OVCAR-3 ovarian cancer cell cytotoxicity, dose response, PAX8 inhibitor project, plate reader, dry powder samples (AID 743044)", "conditions": "NIH:OVCAR-3 ovarian cancer cell viability; max activity: at 35 µM, stronger effect = lower value unless noted; series mostly up to 50 µM; activity change, negative = cytotoxicity: at the top concentration", "values": [{"smiles": "C[C@H]1CCCCO[C@H](CN(C)Cc2ccc(Cl)c(Cl)c2)[C@@H](C)CN([C@@H](C)CO)C(=O)c2cc(NC(=O)Nc3ccc(F)cc3)ccc2O1", "max activity": "-19.8% [at 0.26 µM, stronger effect = lower value] (inactive)"}, {"smiles": "C[C@@H]1CN([C@@H](C)CO)C(=O)c2c(c3ccccc3n2C)-c2ccccc2CO[C@H]1CN(C)C(=O)Nc1ccc2c(c1)OCO2", "max activity": "-21.8% [at 16 µM, stronger effect = lower value] (inactive)"}, {"smiles": "C[C@@H]1CCCCO[C@H](CN(C)Cc2ccc(C(F)(F)F)cc2)[C@H](C)CN([C@@H](C)CO)C(=O)c2cc(NC(=O)Nc3ccc(F)cc3)ccc2O1", "max activity": "-17.3% (inactive)"}, {"smiles": "C[C@H](CO)N1C[C@H](C)[C@H](CN(C)S(=O)(=O)c2cccs2)OCCCC[C@H](C)Oc2ccc(NC(=O)NC3CCCCC3)cc2C1=O", "max activity": "9.21% [at 0.26 µM, stronger effect = lower value] (inactive)"}, {"smiles": "C[C@H]1CCCCO[C@@H](CN(C)S(=O)(=O)c2cccs2)[C@@H](C)CN([C@@H](C)CO)C(=O)c2cc(NC(=O)NC3CCCCC3)ccc2O1", "max activity": "-5.85% [at 8 µM, stronger effect = lower value] (inactive)"}, {"smiles": "C[C@@H]1CN([C@H](C)CO)C(=O)c2cc(NS(=O)(=O)c3ccc(F)cc3)ccc2O[C@@H]1CN(C)Cc1ccc(C(F)(F)F)cc1", "max activity": "-4.85% (inactive)"}, {"smiles": "C[C@@H]1CCCCO[C@H](CN(C)C(=O)Cc2ccccc2)[C@H](C)CN([C@@H](C)CO)C(=O)c2cc(NC(=O)Nc3ccc(C(F)(F)F)cc3)ccc2O1", "max activity": "13.6% (inactive)"}, {"smiles": "C[C@H](CO)N1C[C@H](C)[C@@H](CN(C)C(=O)NC2CCCCC2)Oc2cc(C#Cc3ccc(F)cc3)ccc2S1(=O)=O", "max activity": "10.3% [at 2.1 µM, stronger effect = lower value] (inactive)"}, {"smiles": "C[C@@H]1CCCCO[C@H](CN(C)C)[C@H](C)CN([C@H](C)CO)C(=O)c2cc(NC(=O)Nc3cccc4ccccc34)ccc2O1", "max activity": "24.8% [at 4.2 µM, stronger effect = lower value] (inactive)"}, {"smiles": "C[C@@H]1CCCCO[C@@H](CN(C)S(=O)(=O)c2ccc(Cl)cc2)[C@H](C)CN([C@@H](C)CO)C(=O)c2cc(NS(=O)(=O)c3ccc(Cl)cc3)ccc2O1", "max activity": "-34.3% [at 16 µM, stronger effect = lower value] (inactive)"}, {"smiles": "C[C@H](CO)N1C[C@H](C)[C@@H](CN(C)Cc2ccc(Oc3ccccc3)cc2)OCc2ccccc2-c2c(n(C)c3ccccc23)C1=O", "max activity": "1.33% (inactive)"}, {"smiles": "C[C@@H]1CN([C@@H](C)CO)C(=O)c2cc(NC(=O)Nc3ccc4c(c3)OCO4)ccc2O[C@@H]1CN(C)C(=O)Nc1ccc(C(F)(F)F)cc1", "max activity": "51.3% [at 0.26 µM, stronger effect = lower value] (inactive)"}, {"smiles": "C[C@@H]1CN([C@@H](C)CO)C(=O)c2cc(NS(=O)(=O)c3ccccc3)ccc2O[C@@H](C)CCCCO[C@@H]1CN(C)Cc1ccc(C(F)(F)F)cc1", "max activity": "-5.59% (inactive)"}, {"smiles": "C[C@@H]1CN([C@@H](C)CO)C(=O)Cc2cc(NC(=O)Nc3ccc(C(F)(F)F)cc3)ccc2O[C@H]1CN(C)S(=O)(=O)c1ccc(F)cc1", "max activity": "16.6% [at 1 µM, stronger effect = lower value] (inactive)"}, {"smiles": "C[C@@H]1CCCCO[C@H](CN(C)Cc2ccc(C(F)(F)F)cc2)[C@H](C)CN([C@H](C)CO)C(=O)c2cc(NC(=O)Nc3ccc(F)cc3)ccc2O1", "max activity": "10.2% [at 1 µM, stronger effect = lower value] (inactive)"}, {"smiles": "CN1c2ccc(C#Cc3cccnc3)cc2[C@@H]2[C@@H](CCN2C(=O)Cc2cccnc2)[C@@H]1CO", "max activity": "17.5% [at 16 µM, stronger effect = lower value] (inactive)"}, {"smiles": "COc1ccc(NC(=O)Nc2ccc3c(c2)C(=O)N([C@@H](C)CO)C[C@@H](C)[C@@H](CN(C)Cc2ccc(C(F)(F)F)cc2)OCCCC[C@@H](C)O3)cc1", "max activity": "-11.3% (inactive)"}, {"smiles": "O=C(Nc1ccc(C(F)(F)F)cc1)N1C[C@@H]2N[C@H](C1)C2c1ccc(-c2ccccc2)cc1", "note": "(some centres not stated)", "max activity": "13.9% [at 0.26 µM, stronger effect = lower value] (inactive)"}, {"smiles": "C[C@H]1CN([C@@H](C)CO)C(=O)CCCn2nncc2CO[C@@H]1CN(C)C(=O)Nc1ccc(-c2cccs2)cc1", "max activity": "-29.9% (inactive)"}, {"smiles": "CCCN(C)C[C@H]1OCCCC[C@@H](C)Oc2ccc(NC(=O)c3ccccc3)cc2C(=O)N([C@H](C)CO)C[C@H]1C", "max activity": "25.8% [at 0.5 µM, stronger effect = lower value] (inactive)"}, {"smiles": "CC(C)CC#Cc1ccc2c(c1)O[C@@H](CN(C)Cc1ccncc1)[C@H](C)CN([C@@H](C)CO)S2(=O)=O", "max activity": "11.2% [at 4.2 µM, stronger effect = lower value] (inactive)"}, {"smiles": "C[C@@H]1CN([C@H](C)CO)C(=O)c2cc(NC(=O)Nc3ccc(F)cc3)ccc2O[C@@H](C)CCCCO[C@H]1CN(C)C(=O)Nc1ccc(F)cc1", "max activity": "13.6% (inactive)"}, {"smiles": "Cc1ccc(S(=O)(=O)N(C)C[C@H]2OCCCC[C@@H](C)Oc3ccc(NS(=O)(=O)c4ccc(F)cc4)cc3C(=O)N([C@@H](C)CO)C[C@H]2C)cc1", "max activity": "-18.9% [at 0.5 µM, stronger effect = lower value] (inactive)"}, {"smiles": "C[C@H]1CCCCO[C@@H](CN(C)C)[C@@H](C)CN([C@@H](C)CO)C(=O)c2cc(NC(=O)Nc3ccc(C(F)(F)F)cc3)ccc2O1", "max activity": "-16.2% [at 8 µM, stronger effect = lower value] (inactive)"}, {"smiles": "Cc1ccc(S(=O)(=O)Nc2ccc3c(c2)C(=O)N([C@@H](C)CO)C[C@@H](C)[C@@H](CN(C)Cc2ccc(C(F)(F)F)cc2)OCCCC[C@@H](C)O3)cc1", "max activity": "-26.4% [at 8 µM, stronger effect = lower value] (inactive)"}, {"smiles": "COc1ccccc1-c1ccc2c(c1)[C@H]1[C@H](CCN1S(=O)(=O)c1ccccc1F)[C@H](CO)N2", "max activity": "-17.4% (inactive)"}, {"smiles": "COc1ccccc1-c1ccc2c(c1)O[C@H](CN(C)Cc1ccc3c(c1)OCO3)[C@H](C)CN([C@@H](C)CO)S2(=O)=O", "max activity": "20.4% [at 4.2 µM, stronger effect = lower value] (inactive)"}, {"smiles": "COc1ccc(S(=O)(=O)N2CCCCN3[C@H](C2)[C@H](c2ccc(C#CC(C)C)cc2)[C@@H]3CO)cc1", "max activity": "-13.1% [at 8 µM, stronger effect = lower value] (inactive)"}, {"smiles": "C[C@@H]1CCCCO[C@H](CN(C)CC2CCCCC2)[C@H](C)CN([C@H](C)CO)C(=O)c2cc(NS(=O)(=O)c3ccc(Cl)cc3)ccc2O1", "max activity": "10.1% (inactive)"}, {"smiles": "COc1ccc(S(=O)(=O)N(C)C[C@H]2Oc3ccc(NC(=O)Nc4ccc(C(F)(F)F)cc4)cc3CC(=O)N([C@H](C)CO)C[C@@H]2C)cc1", "max activity": "26.7% [at 16 µM, stronger effect = lower value] (inactive)"}, {"smiles": "COc1ccc(S(=O)(=O)N2CCCCN3[C@H](C2)[C@@H](c2ccc(C#CC(C)C)cc2)[C@@H]3CO)cc1", "max activity": "10.6% [at 8 µM, stronger effect = lower value] (inactive)"}, {"smiles": "COc1ccc(NC(=O)Nc2ccc3c(c2)CC(=O)N([C@@H](C)CO)C[C@@H](C)[C@@H](CN(C)Cc2ccc(Oc4ccccc4)cc2)O3)cc1", "max activity": "14.4% [at 18 µM, stronger effect = lower value] (inactive)"}]}]}
